Assay outcomes: PubChem BioAssay, several laboratories
Sampled rows, rich in hits. Any-hit rate of the full collection: about 3.2%.
Mcl1-Noxa inh = disrupts binding of human Mcl-1 to Noxa peptide; Q07820; TR-FRET Mcl-1/Noxa peptide binding, 2 h; inhibition, % at 21.7 µM; actives 1.5% (n = 220,000); AID 1022;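 active = compounds that cut the protein-peptide binding signal by more than 50% relative to plate controls in a single-dose test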;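 note: His-tagged Mcl-1 with rhodamine Noxa BH3 peptide and terbium anti-His antibody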
Target sequence (Q07820 whole entry, looked up): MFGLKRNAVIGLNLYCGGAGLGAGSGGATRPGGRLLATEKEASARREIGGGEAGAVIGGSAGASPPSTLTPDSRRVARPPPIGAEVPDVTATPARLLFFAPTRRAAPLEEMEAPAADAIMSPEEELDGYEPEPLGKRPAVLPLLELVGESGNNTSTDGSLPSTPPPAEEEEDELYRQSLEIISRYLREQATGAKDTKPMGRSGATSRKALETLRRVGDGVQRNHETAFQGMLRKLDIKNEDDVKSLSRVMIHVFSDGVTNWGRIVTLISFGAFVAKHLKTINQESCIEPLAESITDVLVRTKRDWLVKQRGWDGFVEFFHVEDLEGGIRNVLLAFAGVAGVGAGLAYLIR
Mcl-1 Bim block = human Bim-Mcl-1 interaction inhibition | Q07820 | Bead-based flow cytometry, Bim peptide-Mcl-1 binding | inhibition, % at 10 µM | actives 0.1% (n = 190,000) | AID 1009; in the data active = inhibition above about 40%
Mcl1-Bid inh = disrupts binding of human Mcl-1 to Bid peptide; Q07820; TR-FRET Mcl-1/Bid-Dy647 peptide binding, 1536-well; inhibition, % at 21.7 µM; actives 0.97% (n = 220,000); AID 1021;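 active = compounds that cut the binding signal by more than half at the single screening dose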;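 note: His-tagged Mcl-1 with europium anti-His antibody binding Bid BH3 peptide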
NCF1 inh = inhibitors of human p47phox binding; p47phox/p22phox peptide binding, fluorescence polarization, 2 h; inhibition, % at 24.7 µM; actives 0.53% (n = 220,000); AID 1274;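 active = inhibition above about 30%, limit read from the data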
14-3-3 Bad inh = disrupts binding of bovine 14-3-3 zeta to phospho-Bad peptide | inhibition, % at 21.7 µM | P63103 | actives 0.71% (n = 220,000) | TR-FRET 14-3-3zeta/Dy647-pBad peptide displacement, 1 h;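 active = inhibition above about 70%, limit read from the data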
Target sequence (P63103 whole entry, looked up): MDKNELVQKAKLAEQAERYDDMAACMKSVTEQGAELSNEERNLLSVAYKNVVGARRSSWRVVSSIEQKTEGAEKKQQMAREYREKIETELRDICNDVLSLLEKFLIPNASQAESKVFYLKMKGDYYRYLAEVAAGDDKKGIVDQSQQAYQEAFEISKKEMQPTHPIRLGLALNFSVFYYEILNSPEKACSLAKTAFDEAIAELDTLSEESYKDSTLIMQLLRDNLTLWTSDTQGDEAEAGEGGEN
Hits are given with their value; – = inactive; · = not tested or not shown; + = active, no number; [ ] = dose if it differs, or a comment.

SMILES	Mcl1-Noxa inh	Mcl-1 Bim block	Mcl1-Bid inh	NCF1 inh	14-3-3 Bad inh
CC(=O)Nc1ccc(NC(=O)c2ccc([N+](=O)[O-])cc2Cl)cc1	–	–	–	–	–
Cc1c(/C=N/Nc2ccc(F)cc2)c(O)n(C)c(=O)c1C#N	60	–	–	–	–
O=C(NCC1CCCO1)c1ccc2c(=O)n(CC3CCCO3)c(=S)[nH]c2c1 (centres undefined)	–	–	–	–	–
c1ccc(CC2=NCCN2)cc1	–	–	–	53.8	–
COc1ccc(/C=C(\C#N)C(=O)C(C)(C)n2cncn2)cc1	–	–	–	–	–
COc1ccc(Cc2noc(CN3CCCC(OCc4ccccn4)C3)n2)cc1OC (centres undefined)	–	–	–	–	–
Fc1c(F)c(F)c(N=Cc2ccc3ncccc3c2)c(F)c1F	–	–	–	–	–
Cc1noc(C(F)(F)F)c1C(=O)NNC(=O)c1cccc(C(F)(F)F)c1	–	·	–	–	–
CCOc1ccc2nc(N3C(=O)/C(=C/c4ccc(Cl)cc4)NC3=S)sc2c1	86	–	93	–	–
CCOC(=O)N1CCN(C(=O)CSCC(=O)Nc2nc(-c3ccc(OC)cc3)cs2)CC1	–	–	–	–	–
COCCCNCCCOc1ccc(C)cc1Br	–	–	–	–	–
COC(=O)c1c(NC(=O)Cc2cccs2)sc2c1CCCC2	80	–	–	–	–
O=C(c1cccs1)N1CCN(Cc2cccc([N+](=O)[O-])c2)CC1	–	–	–	–	–
O=C(C[n+]1ccc(-c2nnc3n2CCCCC3)cc1)c1ccc(Cl)cc1	–	·	–	–	–
NNC(=O)COc1ccc(F)cc1	–	–	–	–	–
Cc1ccc(C)c(CN2CCNC2=O)c1	–	–	–	137.0	–
CCOc1ccccc1-n1c(=O)c2ccccc2c2ccccc2c1=O	–	–	54.2	–	–
CCc1ccc2nc(N3C(=O)c4oc5ccccc5c(=O)c4C3c3ccc(OC)c(OC)c3)sc2c1 (centres undefined)	–	–	–	38	–
CCNc1sc(C(=O)c2cccs2)c(N)c1-c1nc2ccccc2s1	54.8	–	–	–	–
O=C(Nc1ccc(CCC(=O)N2CCCC2)cc1)c1ncn[nH]1	–	–	96	–	–
Cc1cc(C)c2c(=O)[nH]c(SCC(=O)NCc3ccccc3)nc2n1	–	–	–	–	–
COc1cc(CN2CCC(C(=O)N3CCC(C)CC3)CC2)cc(Br)c1O	–	–	–	–	79.3
CC(OCC(O)CNCC1COc2ccccc2O1)c1ccc(Cl)cc1 (centres undefined)	–	–	–	–	–
COc1cc(CO)c(Br)cc1OCC(=O)Nc1ccccc1C	–	–	–	–	–
Cc1ccc(-c2nc3cccnc3s2)cc1NC(=O)C1c2ccccc2Oc2ccccc21	–	–	–	33	78
SMILES	Mcl1-Noxa inh	Mcl-1 Bim block	Mcl1-Bid inh	NCF1 inh	14-3-3 Bad inh
Cc1ccc(NC(=O)COC(=O)/C(=C/c2cccs2)c2cccs2)cc1S(=O)(=O)N(C)C	–	–	–	–	–
Cc1ccc(NC(=O)Cn2c(O)c(N=NC(=O)c3ccncc3)c3ccccc32)cc1	–	–	–	–	–
COc1ccc(-c2csc(NC(=O)CSc3nc(C)nc4sc(C(=O)O)c(C)c34)n2)cc1	99	·	–	–	–
COc1ccc(Cn2nnnc2C(c2ccccc2OC)N2CCC(C(N)=O)CC2)cc1 (centres undefined)	–	–	–	–	–
Cc1cc(C)c(C(=O)CSc2nnc(C)c(=O)[nH]2)cc1C	–	–	–	–	–
CC(C)Sc1nc2ccccc2n1CC(=O)O	–	–	–	–	–
O=C(Nc1cccc(-c2cn3ccccc3n2)c1)C1CC1	–	–	–	67.0	–
COc1ccc(CCNC(=O)CC2SC(N)=NC2=O)cc1OC (centres undefined)	–	–	–	–	–
Cn1c(CNc2nc(-c3ccccc3)cs2)nnc1SCC(=O)N1CCc2ccccc21	–	51.0	–	–	–
Cc1ccc(-n2c(SCC(=O)N/N=C/c3c(C)nn(-c4ccccc4)c3C)nc3ccccc3c2=O)cc1	–	–	53	–	–
CC1(C)OC(=O)C(=Cc2ccc(-c3ccc(Cl)c(C(=O)O)c3)o2)C(=O)O1	–	–	–	–	–
Cc1n[nH]c(=S)n(NC(=O)/C=C/C(=O)Nn2c(=S)[nH]nc(C)c2=O)c1=O	87	–	–	–	85
Cc1nn(Cc2ccccc2)c(C)c1NC(=O)CCC(=O)O	–	–	–	–	–
COCCNC(=O)c1onc(CSc2ccc(F)c(F)c2)c1C(=O)O	–	–	–	–	77
COc1ccc(NC(=O)COC(=O)[C@@H](NC(=O)c2c(F)cccc2F)C(C)C)cc1	–	–	–	–	–
COc1ccccc1CNC(=O)CNCC1CCCO1 (centres undefined)	–	–	50	–	–
Cc1ccc2c(c1)c1ccc3c(c1n2C)C(=O)C=CC3=O	108	·	–	–	–
O=C(OCCN1CCOCC1)C(c1ccccc1)c1ccccc1	–	–	–	–	–
CC(=O)C1=C(C)NC(C)=C(C(C)=O)C1c1ccccc1	–	–	–	–	–
Brc1ccc(CNc2cc3c(cc2Br)OCCO3)cc1	–	–	–	–	–
COc1ccc(Cn2nnnc2C(c2ccc(N(C)C)cc2)N2CCC(C(N)=O)CC2)cc1 (centres undefined)	54	–	–	–	–
CCCN(CCC)CCNc1c(NC2CCN(C(=O)OCC)CC2)c(=O)c1=O	–	–	–	–	–
COc1ccc(Cc2nnc(NC(=O)CSc3ccc(C)cc3)s2)cc1OC	–	–	–	–	–
Cc1ccc(C(C(=O)NC(C)(C)C)N(Cc2cccs2)C(=O)c2ccc3c(c2)OCCO3)cc1 (centres undefined)	–	–	–	52	–
COc1ccc(-n2cccc2/C=C2/NC(=O)N(c3cccc(Cl)c3)C2=O)cc1	–	–	–	–	–
SMILES	Mcl1-Noxa inh	Mcl-1 Bim block	Mcl1-Bid inh	NCF1 inh	14-3-3 Bad inh
O=C1c2c(O)cc(O)cc2O[C@@]12c1c(cc(O)c3c1O[C@H](c1ccc(O)cc1)[C@@H](O)C3)O[C@@H]2c1ccc(O)cc1	66	–	–	–	–
CN1/C(=C\C=Nc2ccc3ccccc3c2)C(C)(C)c2ccccc21	–	–	–	–	–
COc1ccc(CCNC(=O)c2ccc(=O)[nH]n2)cc1OC	–	–	100.0	–	–
CCC1(CC)NC(=O)N(CC(=O)Nc2sc3c(c2C(N)=O)CCC3)C1=O	72.8	–	–	–	–
CCOC(=O)C1CCN(C(=O)c2ccc(CNS(=O)(=O)c3ccc(C)cc3)cc2)CC1	–	–	–	33	–
CC1=CC(C)C(/C=N/N=C(N)N)C(C)C1 (centres undefined)	–	·	–	–	–
CCOC(=O)c1c(C)[nH]c(C2=NNC(=NC3CC3)SC2)c1C	64	–	–	–	–
O=C(Nc1ccc2nc(-c3ccco3)c(-c3ccco3)nc2c1)N1CCN(c2ccccn2)CC1	63.8	–	–	–	–
COc1ccc(/C=C2\N=C(c3ccccc3)NNC2=O)cc1	–	·	–	–	–
CCNC(=O)CSc1nnc(-c2ccccc2Br)n1-c1cccc(C(F)(F)F)c1	–	–	–	–	–
CN(C)c1ccc(N=c2sc3ccccc3n2C)cc1	101	–	–	–	–
COc1ccc(CN2CCN(S(=O)(=O)c3ccc(F)cc3)CC2)cc1OC	–	–	–	–	70
